Measurements as given in PubChem BioAssay (EPA / NIEHS).
Calls of active or inactive are those of the source. Rule for the calls: active = hit-call score of the fitted dose curve at least 0.9, where 1 is the maximum; inactive = score below 0.9.

These compounds were tested on CYP2C9 (gene 1559) (assay: LTEA_HepaRG_CYP2C9: Life Technologies and Expression Analysis (LTEA) Assay for CYP2C9 using HepaRG (AID 2283484)). Settings: mRNA level, 48 h; actives raise or lower the signal.
Outline: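 Differentiated human HepaRG cells were exposed 48 h in serum-free induction medium to eight half-log concentrations up to 100 uM in 0.5% DMSO. CYP2C9 mRNA was measured by qRT-PCR, normalized to ACTB, GAPDH and POLR2A, and fitted bidirectionally against DMSO.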

SMILES | outcome | AC50
COP(=O)(NC(C)=O)SC (centres undefined) | inactive | –
CSc1nc(NC(C)C)nc(NC(C)C)n1 | – | 85.9 µM (active)
COP(=O)(OC)OC(Br)C(Cl)(Cl)Br (centres undefined) | inactive | –
CC(=NC#N)N(C)Cc1ccc(Cl)nc1 | inactive | –
CN1COCN(Cc2cnc(Cl)s2)C1=N[N+](=O)[O-] | inactive | –
COc1ccc(C(=CC(=O)N2CCOCC2)c2ccc(Cl)cc2)cc1OC | inactive | –
CNC(=O)ON=C(C)SC | inactive | –
CCOP(=S)(OCC)SCCSCC | inactive | –
CCOP(=O)(OCC)Oc1cc(C)nc(C(C)C)n1 | inactive | –
CCC(CC)Nc1c([N+](=O)[O-])cc(C)c(C)c1[N+](=O)[O-] | inactive | –
CCOP(=S)(OCC)Oc1ccc([N+](=O)[O-])cc1 | inactive | –
CC(C1CC1)C(O)(Cn1cncn1)c1ccc(Cl)cc1 (centres undefined) | inactive | –
CNC(=O)ON=C(SC)C(=O)N(C)C | inactive | –
CNC(=O)Oc1cccc2c1OC(C)(C)O2 | inactive | –
CCc1cnc(C2=NC(C)(C(C)C)C(=O)N2)c(C(=O)O)c1 (centres undefined) | inactive | –
Cc1cc(C2CC2)nc(Nc2ccccc2)n1 | inactive | –
CCCSP(=O)(OCC)SCCC | inactive | –
COc1cc(OC)nc(Sc2cccc(Cl)c2C(=O)O)n1 | inactive | –

SMILES | outcome | AC50
CC1(C(=O)Nc2ccc(O)c(Cl)c2Cl)CCCCC1 | inactive | –
CSc1nnc(C(C)(C)C)c(=O)n1N | inactive | –
CCC(=O)Nc1ccc(Cl)c(Cl)c1 | inactive | –
CCOP(=O)(NC(C)C)Oc1ccc(SC)c(C)c1 (centres undefined) | inactive | –
CC1=NNC(=O)N(/N=C/c2cccnc2)C1 | inactive | –
CSC1=N[C@@](C)(c2ccccc2)C(=O)N1Nc1ccccc1 | – | 33.8 µM (active)
CC(Oc1cccc(Cl)c1)C(=O)O (centres undefined) | – | 2.04 µM (active)
CCCCOC(=O)c1ccccc1C(=O)O | inactive | –
CON=C(C(=O)OC)c1ccccc1CON=C(C)c1cccc(C(F)(F)F)c1 | inactive | –
C#CC(C)(C)NC(=O)c1cc(Cl)cc(Cl)c1 | inactive | –
CC[C@H](C)[C@H]1O[C@]2(C=C[C@@H]1C)C[C@@H]1C[C@@H](C/C=C(\C)[C@@H](O[C@H]3C[C@H](OC)[C@@H](O[C@H]4C[C@H](OC)[C@@H](NC)[C@H](C)O4)[C@H](C)O3)[C@@H](C)/C=C/C=C3\CO[C@@H]4[C@H](O)C(C)=C[C@@H](C(=O)O1)[C@]34O)O2 | inactive | –
Nc1c(Cl)cc([N+](=O)[O-])cc1Cl | – | 63.8 µM (active)
CC(C)N(C(=O)SCC(Cl)=C(Cl)Cl)C(C)C | inactive | –
Cc1nn(-c2cc(NS(C)(=O)=O)c(Cl)cc2Cl)c(=O)n1C(F)F | inactive | –
C[Si](Cn1cncn1)(c1ccc(F)cc1)c1ccc(F)cc1 | – | 35.5 µM (active)
CNc1cnn(-c2cccc(C(F)(F)F)c2)c(=O)c1Cl | inactive | –
C#CCC1=C(C)C(OC(=O)C2C(C=C(C)C)C2(C)C)CC1=O (centres undefined) | inactive | –

These compounds were tested on CYP2E1 (gene 1571) (assay: LTEA_HepaRG_CYP2E1: Life Technologies and Expression Analysis (LTEA) Assay for CYP2E1 using HepaRG (AID 2283485)). Settings: mRNA level, 48 h; actives raise or lower the signal.
Outline: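 Differentiated HepaRG cells were treated in duplicate for 48 h with chemicals in 0.5% DMSO, from 100 uM downward in half-log dilutions. RNA was then analysed by qRT-PCR for CYP2E1 induction or loss.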

SMILES | outcome | AC50
COP(=O)(NC(C)=O)SC (centres undefined) | inactive | –
CSc1nc(NC(C)C)nc(NC(C)C)n1 | – | 39.1 µM (active)
COP(=O)(OC)OC(Br)C(Cl)(Cl)Br (centres undefined) | inactive | –
CC(=NC#N)N(C)Cc1ccc(Cl)nc1 | inactive | –
CN1COCN(Cc2cnc(Cl)s2)C1=N[N+](=O)[O-] | inactive | –
COc1ccc(C(=CC(=O)N2CCOCC2)c2ccc(Cl)cc2)cc1OC | – | 15.3 µM (active)
CNC(=O)ON=C(C)SC | inactive | –
CCOP(=S)(OCC)SCCSCC | inactive | –
CCOP(=O)(OCC)Oc1cc(C)nc(C(C)C)n1 | inactive | –
CCC(CC)Nc1c([N+](=O)[O-])cc(C)c(C)c1[N+](=O)[O-] | – | 64.7 µM (active)
CCOP(=S)(OCC)Oc1ccc([N+](=O)[O-])cc1 | – | 7.92 µM (active)
CC(C1CC1)C(O)(Cn1cncn1)c1ccc(Cl)cc1 (centres undefined) | – | 49.5 µM (active)
CNC(=O)ON=C(SC)C(=O)N(C)C | inactive | –
CNC(=O)Oc1cccc2c1OC(C)(C)O2 | inactive | –
CCc1cnc(C2=NC(C)(C(C)C)C(=O)N2)c(C(=O)O)c1 (centres undefined) | inactive | –
Cc1cc(C2CC2)nc(Nc2ccccc2)n1 | inactive | –
CCCSP(=O)(OCC)SCCC | – | 25.8 µM (active)

SMILES | outcome | AC50
COc1cc(OC)nc(Sc2cccc(Cl)c2C(=O)O)n1 | – | 29.7 µM (active)
CC1(C(=O)Nc2ccc(O)c(Cl)c2Cl)CCCCC1 | inactive | –
CSc1nnc(C(C)(C)C)c(=O)n1N | – | 23.2 µM (active)
CCC(=O)Nc1ccc(Cl)c(Cl)c1 | – | 50 µM (active)
CCOP(=O)(NC(C)C)Oc1ccc(SC)c(C)c1 (centres undefined) | – | 34.3 µM (active)
CC1=NNC(=O)N(/N=C/c2cccnc2)C1 | inactive | –
CSC1=N[C@@](C)(c2ccccc2)C(=O)N1Nc1ccccc1 | – | 20.9 µM (active)
CC(Oc1cccc(Cl)c1)C(=O)O (centres undefined) | – | 4.01 µM (active)
CCCCOC(=O)c1ccccc1C(=O)O | inactive | –
CON=C(C(=O)OC)c1ccccc1CON=C(C)c1cccc(C(F)(F)F)c1 | – | 25.4 µM (active)
C#CC(C)(C)NC(=O)c1cc(Cl)cc(Cl)c1 | – | 26.1 µM (active)
CC[C@H](C)[C@H]1O[C@]2(C=C[C@@H]1C)C[C@@H]1C[C@@H](C/C=C(\C)[C@@H](O[C@H]3C[C@H](OC)[C@@H](O[C@H]4C[C@H](OC)[C@@H](NC)[C@H](C)O4)[C@H](C)O3)[C@@H](C)/C=C/C=C3\CO[C@@H]4[C@H](O)C(C)=C[C@@H](C(=O)O1)[C@]34O)O2 | – | 5.32 µM (active)
Nc1c(Cl)cc([N+](=O)[O-])cc1Cl | – | 40.4 µM (active)
Cc1nn(-c2cc(NS(C)(=O)=O)c(Cl)cc2Cl)c(=O)n1C(F)F | – | 12.8 µM (active)
C[Si](Cn1cncn1)(c1ccc(F)cc1)c1ccc(F)cc1 | – | 19.4 µM (active)
CNc1cnn(-c2cccc(C(F)(F)F)c2)c(=O)c1Cl | – | 41.1 µM (active)
C#CCC1=C(C)C(OC(=O)C2C(C=C(C)C)C2(C)C)CC1=O (centres undefined) | – | 73.3 µM (active)
